Compound activity (PubChem BioAssay)
Only some compounds are listed: those with a hit (about 19% of all), similar ones and a draw of the others.
TDP1 cell noCPT – qHTS for Inhibitors of human tyrosyl-DNA phosphodiesterase 1 (TDP1): qHTS in cells in absence of CPT | DT40 Tdp1-/- hTDP1 cells, no CPT, ATP luminescence, 48 h | Potency, µM (highest dose often 46.2 µM), for the others: at the top dose activity change, negative = growth inhibition, most hits filed as inhibitors | 420,000 tested, 15% active | AID 686978, 2013; also: potency is read from the fitted curve at half-maximal effect; % is scaled to controls: 0 for no effect and ±100 for the full control effect; nearly all actives have a fitted effect of over 55% in size
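A cellular qHTS used chicken DT40 cells lacking endogenous Tdp1 but carrying stably transfected human TDP1. Compounds were applied without camptothecin, and cell growth kinetics were judged by ATP-dependent luminescence after ≥48 hr.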
SW480 rereplic – inducers of DNA re-replication in SW480 colon cancer cells. SW480 DNA re-replication, Hoechst DNA content imaging, 48 h. Potency, µM (series often up to 46.1 µM), for inactives: at the top dose re-replication activation, usual class: activators. 340,000 tested, 1.8% active. AID 624297; also: potency is read from the fitted curve at half-maximal effect; % of control where 0% means no effect; nearly all actives have a fitted effect of over 55% in size
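Image-based DNA-content assay: after two days of treatment, nuclei were labelled with the DNA dye Hoechst and imaged, and hits were compounds raising the count of nuclei showing high fluorescence intensity.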
MCF10A rerep – inducers of DNA re-replication in MCF 10A breast cells; MCF 10A DNA re-replication, Hoechst nuclear intensity, 48 h; 350,000 tested, 2.9% active; Potency, µM (top dose mostly 46.1 µM), for inactives: top-dose activity, positive = re-replication, actives largely listed as activators; also: potency is read from the fitted curve at half-maximal effect; % of control where 0% means no effect; nearly all actives have a fitted effect of over 50% in size
Chronic BCR inh – chronic active BCR signaling inhibition; ABC-DLBCL IkBa-CBG/CBR reporter, luminescence ratio, 4 h; Potency, µM (highest dose often 46.1 µM), for the others: at the highest dose activity change, negative = inhibition, usual class: inhibitors; 340,000 tested, 0.05% active; active = well fitted inhibition curve with a large enough effect in the signal ratio, with a control signal flat, not every such curve was filed as active; inconclusive = small, poorly fitted or top-dose-only effect, or effect the other way, or a change in a side signal; the % refers to the signal ratio;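 also: potency is read from the fitted curve at half-maximal effect; plate controls were basal doxycycline-induced cells for no effect and cells given 10 µM MG132 for full effect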
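Compounds up to 46 uM were incubated four hours with TMD8 cells whose green CBG68 luciferase is fused to IkappaBalpha; red CBR luminescence normalised the signal, and concentration-effect curves were fitted to fusion, red and ratio data.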
IL-1B inflam inh – blocks inflammasome-driven IL-1 beta release; THP-1 LPS/ATP IL-1B secretion, AlphaLISA, 16 h; stronger effect = lower value; 360,000 tested, 4.7% active; AID 743279; activity change, % at 57.5 µM; in the data active = activity change below about -50%; inconclusive = mostly about -30% to -49%; also: % is scaled to controls: 0 for no effect and ±100 for the full control effect
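THP-1 cells pretreated 1 hr with compounds (up to 57.5 uM final), then stimulated with LPS (250 ng/mL final) plus ATP (1.25 mM final); secreted IL-1B measured by AlphaLISA after 16 hr, decreased signal indicating inhibition.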
TDP1 cell CPT – DT40-hTDP1 cell growth loss with CPT. 420,000 tested, 12% active. chicken DT40 Tdp1-/-;hTDP1 cells + 20 nM CPT, ATP luminescence, 48 h. AID 686979. Potency, µM (titrated, usually from 46.2 µM), for the others: at the highest dose activity change, negative = growth inhibition, hits mostly inhibitors; also: potency is read from the fitted curve at half-maximal effect; % is scaled to controls: 0 for no effect and ±100 for the full control effect; nearly all actives have a fitted effect of over 55% in size
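Chicken DT40 Tdp1-/- cells stably complemented with human TDP1 were seeded at 400 cells/well in medium containing 20 nM camptothecin, exposed to pin-transferred compounds, and grown at 37 °C for at least 48 hr. Viability was read as ATP luminescence.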
* hit, by the source's call; i = inactive; u = inconclusive; x = no result given. Unless noted, calls follow the shape of the dose curve; as a rule, active = well fitted curve in the direction sought with a large enough effect; inconclusive = small, poorly fitted or top-dose-only effect, or another doubt; inactive = no such curve, though single readings can be large; an effect the other way counts as inactive or inconclusive.

SMILES | TDP1 cell noCPT | SW480 rereplic | MCF10A rerep | Chronic BCR inh | IL-1B inflam inh | TDP1 cell CPT
Cc1ccccc1OCCC(=O)NNC(=O)c1ccccc1F | -17% | 2% | 1% | -1% | 0 | 4%
N#C/C(=C\c1ccc(-c2ccccc2[N+](=O)[O-])o1)C(=O)Nc1nc(-c2cccs2)cs1 | 29µM* | 32% | u | 15% | -4 | u
COc1ccc(OCC(O)Cn2c(N3CCCCC3)nc3c2c(=O)n(C)c(=O)n3C)cc1 (configuration not stated) | 16µM* | -9% | 14% | -9% | 35 | u
COc1cccc2c1C(=O)/C(=C\c1ccc(N(C)C)cc1)C2 | 11µM* | x | x | x | x | u
Cc1ccc(-c2ccc(/C=N\NC(=O)C3C(=O)NCC3c3ccccc3)o2)cc1Cl (configuration not stated) | u | u | u | u | -55* | u
Cc1cc(=O)oc2cc(NC(=O)c3cccc(S(C)(=O)=O)c3)ccc12 | u | 0% | -2% | -11% | -53* | 0%
CCCC(NCC(O)COc1ccc(-c2ccccc2)cc1)c1ccccc1 (configuration not stated) | 4.1µM* | 5.2µM* | 4.1µM* | -1% | -77* | 7.3µM*
O=C(NCC(c1cccnc1)N1CCN(c2ccc(F)cc2)CC1)C1CCCCC1 (configuration not stated) | u | 0% | 20% | -27% | -1 | u
CCN(C(=O)c1ccc2c(=O)n3c(nc2c1)CCCCC3)c1ccc(F)cc1 | 20% | -12% | 6% | 8% | 15 | -8%
Cc1ccc(C(=O)N/N=C(\CC(C)C)c2ccccc2)cc1 | 21µM* | 23µM* | 16% | u | -4 | u
Cc1ccc(Cl)cc1N1CCN(c2nc3ccc(C(=O)c4ccccc4)cc3n3cnnc23)CC1 | 23µM* | x | x | x | x | 18µM*
COCCN(C(=O)CSc1ccc2c(c1)OCCO2)c1c(N)n(CC(C)C)c(=O)[nH]c1=O | -3% | -39% | -17% | 4% | 2 | 9%
COC(=O)c1sccc1N/N=C/c1cccc(OC)c1O | u | -2% | u | u | -12 | 3%
Cc1onc(-c2ccccc2)c1C(=O)OCC(=O)Nc1cc(S(=O)(=O)N2CCOCC2)ccc1Cl | 23µM* | 2% | -8% | u | -21 | 23µM*
COc1ccc(NC(=O)N[C@H]2C=C[C@@H](CC(=O)NC3CCC3)O[C@@H]2CO)cc1 | 5% | x | x | x | 0 | -2%
COc1ccc(Nc2nc(NCCO)nc(N3CCCC3)n2)cc1 | x | -65% | 9% | x | x | x
O=S(=O)(c1ccc(NC(=S)NN=Cc2ccccc2O)cc1)N1CCCCC1 | 5.8µM* | u | 15% | x | u | 4.6µM*
CC(=O)N1c2ccc(S(=O)(=O)NCC3CCC(C(=O)NC4CCCCC4)CC3)cc2CC1C (configuration not stated) | 2.9µM* | -8% | -2% | -4% | -8 | -19%
CC(C)OCCCn1c(SCc2ccccc2C#N)nc2c(sc3ccccc32)c1=O | -1% | x | x | -28% | x | 9%
Cc1cc(C)c2cc(C#N)c(NCCNC(=O)c3ccccn3)nc2c1 | -9% | x | x | x | -21 | 4%
C#CCn1c(=NC(=O)c2ccc(Br)s2)sc2cccc(OC)c21 | 21µM* | 4% | u | u | 28 | u
COc1ccc(CNC(=O)c2cccc3c(-c4ccc(F)c(F)c4)coc23)cc1OC | 12µM* | x | x | x | -10 | 21µM*
CCN(CC)c1ccc(/C=N/NC(=O)Nc2ccccc2)cc1 | u | -5% | u | u | -28 | u
c1ccc(NN(Cc2ccncc2)c2ccccc2)cc1 | u | x | x | x | 1 | -24%
O=C(NCc1ccncc1)Nc1ccc(Cc2ccc(NC(=O)NCc3ccncc3)cc2)cc1 | 10µM* | x | x | x | u | u
SMILES | TDP1 cell noCPT | SW480 rereplic | MCF10A rerep | Chronic BCR inh | IL-1B inflam inh | TDP1 cell CPT
O=C(Nc1ccccc1OC(F)F)c1ccc(-n2cncn2)c([N+](=O)[O-])c1 | -12% | -4% | 0% | u | -6 | -30%
CCOC(=O)c1[nH]c(C)c(CCC(=O)N2CCN(c3cccc(C)c3C)CC2)c1C | 18µM* | x | x | x | x | 15µM*
COc1cccc(N2CCN(C(=O)CN3C(=O)NC4(CCCC4)C3=O)CC2)c1 | -20% | -4% | 1% | 1% | 12 | -11%
CCC(C)NC(=S)Nc1ccc2nc(N3CCN(CC)CC3)cc(C)c2c1 (configuration not stated) | 23µM* | u | u | -11% | 1 | u
O=C1C(Cc2c[nH]c3ccccc23)NC(=S)N1C1CCCCC1 (configuration not stated) | -26% | 8% | 7% | 0% | -24 | -17%
Cc1ccc(CN(Cc2ccco2)C(=S)NCC(=O)O)cc1 | -6% | 0% | 7% | u | 10 | 0%
COCCN(CCOC)c1ncc(Cl)c(C(=O)c2c(C)cc3ccccn23)n1 | 21µM* | -3% | 9% | -6% | -7 | u
Cc1cccc(OCC(=O)Nc2ccncc2)c1 | u | 0% | 0% | x | 54 | 4%
Cc1cc(C)c[n+](CC(=O)c2ccccc2)c1 | 17% | -4% | 12% | 0% | -2 | u
C=CC#CC1(O)CC(C)N(C)CC1C (configuration not stated) | 1% | -4% | 1% | 5% | -13 | 19%
CCOc1ccccc1CNS(=O)(=O)c1ccc(-c2coc(C)n2)cc1 | 16µM* | x | x | x | x | 16µM*
COc1ccc(/C=C2\SC(=O)N(CCCC(=O)Nc3cc(Cl)ccc3C(=O)O)C2=O)cc1 | -1% | -4% | 4% | u | 13 | 33%
CC(NC(=O)CNC(=O)c1ccccc1Br)c1cccs1 (configuration not stated) | 0% | u | 12% | u | 20 | 7%
O=C(Cc1ccc(NC(=O)C2CCN(C(=O)C3CCCC3)CC2)cc1)Nc1cccc(C(=O)N2CCCCC2)c1 | -27% | -2% | -30% | x | -3 | -25%
S=C(NCC1(c2ccccc2)CCCC1)Nc1ccccc1 | 12µM* | -3% | -8% | 2% | 9 | 21µM*
Cc1ccc(C)c(N2CCN(C(=O)c3ccc4[nH]c(C)c(C)c4c3)CC2)c1 | 12µM* | x | x | x | x | 12µM*
